In PubChem BioAssay:
Calls of active or inactive are those of the source.

How the values were obtained:
[1] = molecular target: Albumin (Bos taurus) (UniProt P02769); test: bovine serum albumin binders on microarray, profiling panel, artefact control for SMM control protein annotation, biochemical, small-molecule microarray, Alexa647 label, 635/667 nm fluorescence (AID 1118); details: BSA-A647 binding, fluorescence 635 nm, higher = more signal;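 note: score merges 667 nm emission intensity and signal-to-noise per printed compound spot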
Chain of Albumin (Bos taurus) (P02769 whole entry, looked up): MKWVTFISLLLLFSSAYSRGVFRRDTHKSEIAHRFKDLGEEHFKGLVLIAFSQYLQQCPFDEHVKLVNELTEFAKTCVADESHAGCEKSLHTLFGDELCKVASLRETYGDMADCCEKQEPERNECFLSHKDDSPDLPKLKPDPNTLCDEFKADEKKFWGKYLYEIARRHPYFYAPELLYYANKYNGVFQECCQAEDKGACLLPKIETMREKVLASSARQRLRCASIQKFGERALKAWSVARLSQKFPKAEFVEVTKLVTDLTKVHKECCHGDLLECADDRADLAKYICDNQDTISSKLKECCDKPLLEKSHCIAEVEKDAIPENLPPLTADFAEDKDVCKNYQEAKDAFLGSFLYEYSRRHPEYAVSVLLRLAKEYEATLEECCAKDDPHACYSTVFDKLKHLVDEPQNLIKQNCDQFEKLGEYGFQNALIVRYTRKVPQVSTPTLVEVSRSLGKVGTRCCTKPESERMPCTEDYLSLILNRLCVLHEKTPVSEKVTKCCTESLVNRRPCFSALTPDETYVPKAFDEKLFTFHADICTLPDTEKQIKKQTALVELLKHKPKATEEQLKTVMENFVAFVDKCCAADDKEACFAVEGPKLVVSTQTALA

[2] = small-molecule microarray binders of probe aXIP, primary screen, biochemical, NeuroSMM set, 635/667 nm fluorescence (AID 1119); details: higher = more signal, called active from +8 up or from −8 down;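 note: probe is the protein aXip251-270 applied at 1 µg/mL to compound-printed slides; binding of probe to printed compounds measured as 667 nm fluorescence plus signal to noise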
[3] = small-molecule binders of probe aNOTCH3, primary screen, biochemical, small-molecule microarray, 635/667 nm fluorescence (AID 1120); details: higher = more signal;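 note: probe is a biotin-tagged antibody raised against NOTCH3 rather than NOTCH3 protein; score merges spot fluorescence near 667 nm with spot signal to noise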
[4] = small-molecule binders of probe aNOTCH2, primary screen, biochemical, small-molecule microarray, 635/667 nm fluorescence (AID 1121); details: higher = more signal;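 note: score merges feature fluorescence read at 667 nm with its signal to noise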
[5] = molecular target: Carbonic anhydrase 2 (Homo sapiens) (UniProt P00918); test: CAII small-molecule binders, profiling panel, biochemical, small-molecule microarray, Alexa647-labelled CAII (AID 1122); details: CAII-A647 binding fluorescence, higher = more signal
[6] = COS7 lysate on small-molecule microarray, probe aHis, 635 nm (AID 1123); details: COS7 cell lysate, fluorescence, higher = more signal;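 note: z-score combines 667nm fluorescence intensity with signal-to-noise per printed compound spot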
[7] = compound binding in COS7 lysate, probe aLAP1, primary screen, cell lysate, small-molecule microarray (AID 1124); details: probe aLAP1, fluorescence, higher = more signal;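 note: lysate comes from COS7 cells expressing LAP1 and is applied at 0.3 µg/mL; score merges spot fluorescence near 667 nm with signal-to-noise over triplicate slides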
[8] = tested on: Sam68 (KHDRBS1); test: Sam68 small-molecule binders, primary screen, biochemical, small-molecule microarray, 635 nm fluorescence (AID 1125); details: small-molecule microarray binding, higher = more signal;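 note: score merges 667 nm channel intensity with signal to noise over triplicate slides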
[9] = tested on: Chordin-like protein 2 (CHRDL2); test: CHRDL2 small-molecule binders, primary screen, biochemical, small-molecule microarray, 635 nm fluorescence (AID 1126); details: small-molecule microarray binding, fluorescence 635 nm; higher = more signal;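 note: printed compound slides probed with Chrdl2 protein at 4 µg/mL for 1 h at 4 C; score merges 667 nm emission intensity with signal to noise over three replicate slides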
[10] = molecular target: Concanavalin-A (Canavalia ensiformis) (UniProt P02866); test: ConA small-molecule binders, primary screen, artefact control for SMM control protein annotation, biochemical, small-molecule microarray, Alexa647 label, 635 nm (AID 1127); details: ConA-A647 binding fluorescence, higher = more signal;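 note: z combines 667 nm emission intensity with signal-to-noise across three replicate slides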
Chain of Concanavalin-A (Canavalia ensiformis) (P02866 whole entry, looked up): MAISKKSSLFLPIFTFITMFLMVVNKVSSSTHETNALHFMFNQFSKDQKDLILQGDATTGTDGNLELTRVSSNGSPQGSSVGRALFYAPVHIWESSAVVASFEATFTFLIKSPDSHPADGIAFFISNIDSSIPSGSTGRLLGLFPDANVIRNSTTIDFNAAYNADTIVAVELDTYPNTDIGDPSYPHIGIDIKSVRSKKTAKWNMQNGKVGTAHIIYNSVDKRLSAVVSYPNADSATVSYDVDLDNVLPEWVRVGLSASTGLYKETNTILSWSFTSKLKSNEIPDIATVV

Row | SMILES | composite z-score [1] | composite Z-score [2] | composite z-score [3] | composite z-score [4] | composite z-score [5] | composite z-score [6] | composite z-score [7] | composite z-score [8] | composite z-score [9] | composite z-score [10]
1 | C=CCC(OC(C)=O)[C@@H]1[C@@H](N(Cc2cc3ccccc3o2)C(=O)c2ccc(-c3ccccc3)cc2)c2cc(OCCCO)ccc2N1C(=O)c1ccc2ccccc2n1 (stereo not given in full) | 0.593 | 0.176 (inactive) | -0.0362 | -0.0901 | 0.0088 | 0.23 | 0.269 | -0.626 | 0.163 | -1.34
2 | C=C(C(=O)CC[C@@H](OC(C)=O)c1cccc(OCCO)c1)C(C)C | 0.371 | 0.566 (inactive) | -0.0311 | -0.148 | 0.862 | 1.82 | 0.0326 | 0.813 | -0.298 | 0.691
3 | COCCOC(=O)N1C(=O)[C@@]2(c3cc(C#Cc4ccc(OC)cc4)ccc31)[C@H](C(=O)Nc1nc3ccccc3s1)[C@H]1C(=O)O[C@H](c3ccccc3)[C@H](c3ccccc3)N1[C@@H]2c1ccccc1OCCO | 0.545 | -0.331 (inactive) | 0.124 | 0.159 | 0.547 | 0.874 | 0.304 | 0.997 | 0.649 | 1.11
4 | O=C1OCCC=C[C@H]2OC34C=CCN(c5ccc(Cl)cc5)C(=O)[C@H]3N(CCO)C(=O)[C@@H]4C12 (stereo not given in full) | 0.597 | 0.359 (inactive) | -0.406 | -0.189 | 0.859 | -0.387 | -0.419 | -0.914 | -0.291 | -0.648
5 | C=C(CCCC)C(=O)CC[C@H](OC(=O)c1cccnc1)c1ccc(CO)o1 | 0.133 | 0.0385 (inactive) | 0.19 | -0.0323 | 0.555 | 1.07 | 1.06 | 1.3 | 0.608 | 1.1
6 | COC(=O)C1=CC(CCCO)=CC(C2CC2)N(Cc2cccc(OC(F)(F)F)c2)C=C1C(=O)OC (stereo not given) | 0.896 | 0.816 (inactive) | -0.0039 | -0.138 | 0.806 | 2.23 | 0.637 | 1.26 | -0.745 | 0.449
7 | O=C1O[C@@H](c2ccccc2)[C@@H](c2ccccc2)N2[C@@H](c3ccc(OCCO)cc3)[C@]3(C(=O)Nc4ccc(C#CCCO)cc43)[C@@H](C(=O)Nc3nc4ccccc4s3)[C@H]12 | 0.844 | 1.09 (inactive) | 0.289 | -0.148 | 0.458 | 1.48 | 0.426 | 1.3 | 0.324 | 1.09
8 | COCCOC(=O)N1C(=O)[C@@]2(c3cc(C#CCNC(N)=O)ccc31)[C@H](C(=O)NC[C@H](O)c1ccccc1)[C@H]1C(=O)O[C@H](c3ccccc3)[C@H](c3ccccc3)N1[C@@H]2c1ccc(OCCO)cc1 | 0.472 | -0.102 (inactive) | 0.0018 | -0.2 | 0.355 | 0.245 | 0.666 | 1.26 | 0.285 | 1.02
9 | CN(C)C(=O)[C@]1(Cc2ccccc2CN=[N+]=[N-])N=C(c2ccc(OCCCO)cc2)O[C@@H]1c1ccccc1N=[N+]=[N-] | 0.873 | -0.118 (inactive) | -0.155 | -0.153 | 0.58 | 2.68 | -0.339 | 1.3 | -0.534 | 1.07
10 | CC(C)CNC(=O)[C@@H]1c2ccccc2C(=O)N(Cc2ccccc2)[C@H]1c1ccc(CO)cc1 | -0.159 | -0.318 (inactive) | -0.394 | -0.122 | 0.83 | 1.63 | 1.35 | 0.293 | -1.1 | -0.102
11 | C#CCN(C/C=C/c1ccccc1)[C@H](CO[Si](C)(C)C(C)(C)C)c1ccccc1 | 0.491 | -0.12 (inactive) | -0.125 | -0.229 | -0.33 | -0.0873 | 0.0021 | 0.102 | -0.167 | -0.111
12 | COCCCNC(=O)[C@@H]1c2ccccc2C(=O)N(C2CCCCC2)[C@H]1c1ccc(CO)cc1 | -0.527 | -1.17 (inactive) | -0.27 | -0.106 | 0.471 | 1.08 | 0.0117 | -0.724 | -1.23 | -0.247
13 | COCCOC(=O)N1C(=O)[C@@]2(c3ccccc31)[C@H](C(=O)N1CCCCCCC1)[C@H]1C(=O)O[C@H](c3ccccc3)[C@H](c3ccccc3)N1[C@@H]2c1ccc(O)cc1 | 0.816 | 4.39 (inactive) | 2 | 0.95 | 0.608 | 3.97 | 2.11 | 1.3 | 1.41 | 1.03
14 | C=CCOC(=O)[C@H]1[C@@H]2C(=O)O[C@@H](c3ccccc3)[C@@H](c3ccccc3)N2[C@@H](c2ccc(OCCOC(=O)[C@H]3C[C@H]4C(=O)NCC(=O)N4[C@H]3c3ccc(O)cc3)cc2)[C@]12C(=O)Nc1ccc(I)cc12 | 0.163 | -0.0149 (inactive) | -0.0647 | -0.104 | 0.0742 | 0.737 | 0.0174 | 0.503 | 0.677 | 1.13
15 | COc1cccc(OC)c1C(=O)O[C@H]1[C@@H]2OC(=O)[C@H](Cc3cccc(Br)c3)C/C=C/C[C@@H](Cc3cccc(Br)c3)C(=O)O[C@H]2[C@@H](OC)O[C@@H]1CO | 0.33 | 0.878 (inactive) | -0.122 | -0.105 | 0.628 | 1.2 | 0.56 | 1.06 | 0.351 | 0.293
